Structures can show the parent of a compound that is named as a salt.
System: HL-1
Assay: relative cell viability (CellTiter-Glo) vs DMSO control (% of DMSO control); higher = more viable cells
Method in brief: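 In 384-well plates, 1000 HL-1 mouse atrial cardiomyocytes per well were plated with compounds at 40, 200, 1000 or 5000 nM in 0.01% DMSO. Hypoxia at 1% O2 for 48 h began one day later and was followed by 24 h of reoxygenation, with parallel plates held in normoxia. CellTiter-Glo luminescence gave cell viability relative to vehicle-treated control cells.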

[1] = oxygen condition: hypoxia 48 h (1% O2) + reoxygenation 24 h, 40 nM
[2] = oxygen condition: hypoxia 48 h (1% O2) + reoxygenation 24 h, 200 nM
[3] = oxygen condition: hypoxia 48 h (1% O2) + reoxygenation 24 h, 1000 nM
[4] = oxygen condition: hypoxia 48 h (1% O2) + reoxygenation 24 h, 5000 nM
[5] = oxygen condition: normoxia 72 h, 40 nM
[6] = oxygen condition: normoxia 72 h, 200 nM
[7] = oxygen condition: normoxia 72 h, 1000 nM
[8] = oxygen condition: normoxia 72 h, 5000 nM

SMILES | relative cell viability [1] | relative cell viability [2] | relative cell viability [3] | relative cell viability [4] | relative cell viability [5] | relative cell viability [6] | relative cell viability [7] | relative cell viability [8]
CC(C)(C)CC(C)(C)c1ccc(OCCOCC[N+](C)(C)Cc2ccccc2)cc1 [Benzethonium chloride] | 102 | 94.7 | 75.7 | 17.6 | 97.9 | 93.1 | 66.7 | 18
CC(C)(Oc1ccc(CCNC(=O)c2ccc(Cl)cc2)cc1)C(=O)O [Bezafibrate] | 102 | 98.2 | 105 | 107 | 105 | 101 | 99.8 | 103
CCN1CCCC1CNC(=O)c1cc(S(=O)(=O)CC)c(N)cc1OC (stereo not drawn) [Amisulpride] | 103 | 104 | 111 | 108 | 104 | 107 | 119 | 111
C#Cc1cccc(Nc2ncnc3cc(OCCOC)c(OCCOC)cc23)c1 [Erlotinib HCl] | 114 | 107 | 105 | 124 | 112 | 123 | 112 | 113
CCOC(=O)C1=C(C)NC(C)=C(C(=O)OCC)C1c1ccccc1/C=C/C(=O)OC(C)(C)C [Lacidipine] | 109 | 102 | 100 | 102 | 106 | 104 | 106 | 106
CC(=O)[C@H]1CC[C@H]2[C@@H]3C=CC4=CC(=O)CC[C@@]4(C)[C@@H]3CC[C@]12C [Dydrogesterone] | 97.1 | 99 | 106 | 105 | 100 | 98.8 | 96.7 | 105
CNCC(O)c1ccc(O)c(O)c1 (racemic) [DL-Adrenaline] | 100 | 97.8 | 67.7 | 15.5 | 107 | 93.8 | 63.6 | 11.8
C[C@@](Cc1ccc(O)c(O)c1)(NN)C(=O)O [Carbidopa] | 101 | 100 | 101 | 106 | 96.4 | 96.4 | 102 | 110
Cc1c(OCC(F)(F)F)ccnc1C[S@@+]([O-])c1nc2ccccc2[nH]1 [Dexlansoprazole] | 105 | 101 | 107 | 105 | 101 | 97.7 | 104 | 91.9
O=C(CCCN1CCN(c2ccccn2)CC1)c1ccc(F)cc1 [Azaperone] | 107 | 104 | 102 | 103 | 102 | 107 | 110 | 111
COC(=O)[C@H]1[C@H]2C[C@@H]3c4[nH]c5cc(OC)ccc5c4CCN3C[C@H]2C[C@@H](OC(=O)c2cc(OC)c(OC)c(OC)c2)[C@@H]1OC [Reserpine] | 112 | 106 | 107 | 110 | 102 | 103 | 103 | 113
CCOc1cc(CC(=O)N[C@@H](CC(C)C)c2ccccc2N2CCCCC2)ccc1C(=O)O [Repaglinide] | 84.4 | 97.2 | 109 | 109 | 67.6 | 110 | 114 | 115
CCCCNc1cc(C(=O)O)cc(S(N)(=O)=O)c1Oc1ccccc1 [Bumetanide] | 102 | 108 | 110 | 113 | 105 | 96.8 | 112 | 118
OC1(c2ccc(Cl)c(C(F)(F)F)c2)CCN(CCCC(c2ccc(F)cc2)c2ccc(F)cc2)CC1 [Penfluridol] | 96.8 | 107 | 96.7 | 116 | 97.8 | 100 | 104 | 120
NS(=O)(=O)Cc1noc2ccccc12 [Zonisamide] | 105 | 108 | 107 | 115 | 108 | 112 | 116 | 103
O=C(O)Cc1ccccc1Nc1c(Cl)cccc1Cl [Diclofenac] | 97.6 | 112 | 103 | 109 | 100 | 105 | 105 | 109
CCCCNC(=O)NS(=O)(=O)c1ccc(C)cc1 [Tolbutamide] | 99 | 99.7 | 101 | 113 | 103 | 102 | 102 | 110
CC(S)C(=O)NCC(=O)O (stereo not drawn) [Tiopronin] | 95.4 | 102 | 104 | 105 | 99.2 | 98.9 | 101 | 103
CCCCC(=O)N(Cc1ccc(-c2ccccc2-c2nnn[nH]2)cc1)[C@H](C(=O)O)C(C)C [Valsartan] | 104 | 97.5 | 80.6 | 51.6 | 98.1 | 95.6 | 93.8 | 45.1
COC(=O)N[C@H](C(=O)N[C@@H](Cc1ccccc1)[C@@H](O)CN(Cc1ccc(-c2ccccn2)cc1)NC(=O)[C@@H](NC(=O)OC)C(C)(C)C)C(C)(C)C [Atazanavir sulfate] | 104 | 101 | 105 | 108 | 101 | 97 | 98.5 | 116
CC(=O)Oc1cc2c(s1)CCN(C(C(=O)C1CC1)c1ccccc1F)C2 (stereo not drawn) [Prasugrel] | 115 | 104 | 106 | 110 | 106 | 105 | 122 | 120

SMILES | relative cell viability [1] | relative cell viability [2] | relative cell viability [3] | relative cell viability [4] | relative cell viability [5] | relative cell viability [6] | relative cell viability [7] | relative cell viability [8]
NS(=O)(=O)c1cc(Cl)c(Cl)c(S(N)(=O)=O)c1 [Dichlorphenamide] | 109 | 106 | 103 | 115 | 105 | 102 | 103 | 109
Cc1ccccc1N1C(=O)c2cc(S(N)(=O)=O)c(Cl)cc2NC1C (stereo not drawn) [Metolazone] | 104 | 107 | 107 | 111 | 109 | 110 | 112 | 116
COc1cccc2c1C(=O)c1c(O)c3c(c(O)c1C2=O)C[C@@](O)(C(=O)CO)C[C@@H]3O[C@H]1C[C@H](N)[C@H](O)[C@H](C)O1 [Doxorubicin] | 63.3 | 44 | 57.3 | 16.7 | 63 | 55.4 | 52.4 | 13.7
NC(=O)c1ncn([C@@H]2O[C@H](CO)[C@@H](O)[C@H]2O)c1O [Mizoribine] | 103 | 109 | 115 | 108 | 111 | 104 | 103 | 110
CO[C@H]1C[C@@H]2CC[C@@H](C)[C@@](O)(O2)C(=O)C(=O)N2CCCC[C@H]2C(=O)O[C@H]([C@H](C)C[C@@H]2CC[C@@H](OCCO)[C@H](OC)C2)CC(=O)[C@H](C)/C=C(\C)[C@@H](O)[C@@H](OC)C(=O)[C@H](C)C[C@H](C)/C=C/C=C/C=C/1C [Everolimus] | 79.5 | 75 | 73.9 | 87.5 | 70.4 | 66.9 | 66.5 | 69.7
COCCCC/C(=N\OCCN)c1ccc(C(F)(F)F)cc1 [Fluvoxamine maleate] | 101 | 109 | 94.9 | 94.7 | 109 | 98.3 | 106 | 95.2
CC1COc2c(N3CCN(C)CC3)c(F)cc3c(=O)c(C(=O)O)cn1c23 (stereo not drawn) [Ofloxacin] | 99.3 | 99.8 | 97.8 | 108 | 98.5 | 97.3 | 62.4 | 115
Nc1nc2[nH]cc(CCc3ccc(C(=O)N[C@@H](CCC(=O)O)C(=O)O)cc3)c2c(=O)[nH]1 [Pemetrexed] | 116 | 104 | 85.8 | 74.8 | 104 | 95.5 | 90.8 | 69.6
COc1ccc([C@H]2CNC(=O)C2)cc1OC1CCCC1 [S-(+)-Rolipram] | 103 | 92.3 | 89.4 | 90.4 | 95.6 | 101 | 98.7 | 103
NC(=O)OCC(COC(N)=O)c1ccccc1 [Felbamate] | 101 | 106 | 96.3 | 110 | 110 | 107 | 105 | 110
CCc1ccc(CCOc2ccc(CC3SC(=O)NC3=O)cc2)nc1 (stereo not drawn) [Pioglitazone hydrochloride] | 106 | 97.2 | 103 | 106 | 94.5 | 97.9 | 101 | 103
CS(=O)(=O)c1ccc(C(=O)Nc2ccc(Cl)c(-c3ccccn3)c2)c(Cl)c1 [Vismodegib] | 103 | 107 | 108 | 117 | 104 | 110 | 114 | 112
CN1CCC(=C2c3ccccc3CC(=O)c3sccc32)CC1 [Ketotifen fumarate] | 108 | 103 | 101 | 113 | 99.8 | 100 | 105 | 106
CN(CCOc1ccc(NS(C)(=O)=O)cc1)CCc1ccc(NS(C)(=O)=O)cc1 [Dofetilide] | 102 | 99.8 | 99.2 | 112 | 101 | 109 | 106 | 107
CC=CC1=C(C(=O)O)N2C(=O)[C@@H](NC(=O)[C@H](N)c3ccc(O)cc3)[C@H]2SC1 [Cefprozil hydrate] | 95.4 | 104 | 105 | 104 | 102 | 103 | 100 | 107
CCCCC1C(=O)N(c2ccccc2)N(c2ccccc2)C1=O [Phenylbutazone] | 100 | 104 | 93.3 | 110 | 102 | 112 | 43.1 | 112
O=C(O)C1=CO[C@@H](O[C@@H]2O[C@H](CO)[C@@H](O)[C@H](O)[C@H]2O)[C@@H]2C(CO)=CC[C@H]12 [Geniposidic acid] | 107 | 109 | 110 | 112 | 103 | 120 | 117 | 121
CN1C2=CC(=O)/C(=N\NC(N)=O)C=C2CC1S(=O)(=O)O (stereo not drawn) [Carbazochrome sodium sulfonate] | 99 | 97 | 101 | 112 | 95 | 102 | 89.9 | 108
O=c1[nH]c(=O)n(C2CCCO2)cc1F (stereo not drawn) [Ftorafur] | 101 | 103 | 104 | 96.9 | 100 | 101 | 114 | 89.2
O=C(O)Cc1ccccc1Nc1c(Cl)cccc1Cl [Diclofenac Diethylamine] | 103 | 107 | 105 | 113 | 110 | 115 | 120 | 113

— the supplement of paper PMC8371130
